The source of these data is PubChem BioAssay (NCI).

Each structure is given as a SMILES string. About 83,000 compounds went through this panel and 20% of them were active in at least one assay; those are over-represented in the sample as a whole.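 Negative percent growth values reflect cell death: -40 means 40% of the cells present at the start died, and -100 means all died.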 A number with no mark means an inactive call. The source made the active and inactive calls. Rule for the calls: active = growth percent below 10; inactive = the rest.

The assay has as its system MDA-MB-468 breast. Description: NCI-60 one-dose screen, 48 h (100 = growth as untreated, 0 = no growth, -100 = all killed). The settings on record: 10 µM unless noted.
Take `COC[C@H](C)n1c(C2CCOCC2)nc2cnc3cc(-c4c(C)noc4C)c(OC)cc3c21`: the growth is 54.5%. Take `O=NN(CC(=O)N/N=C/C=C\c1ccccc1)CC(=O)N/N=C/C=C/c1ccccc1`: the growth was 91.1%. To `Cc1cc(Cl)ccc1Nc1nc(C(F)(F)F)ccc1C(=O)N/N=C/c1ccccc1Cl` belongs 6.05% (active); to `CCCCCCCCCCCCCCCC(=O)OC1[C@@H](OC(=O)CCCCCCCCCCCCCCC)[C@@H](C(=O)N[C@@H](CCCCN)C(=O)OC)O[C@H]1n1cnc2c(=O)[nH]c(NC(=O)C(C)C)nc21` (stereo not given in full), 83.1%.

For `COc1cc(/C=C2\CCCC3=C2N=C2SC=NN2C3c2cc(OC)c(OC)c(OC)c2)cc(OC)c1OC` (stereo not given), the growth is 18.1%. As to `Cn1c2c(cc(S(=O)(=O)c3ccccc3)c1=O)CCc1c-2cnn1-c1ccc(Cl)cc1`, the growth is -43% (active). On to `C/C(=N\NC(N)=O)c1c(O)sc(=O)[nH]c1=O`, for which the growth was 97.4%. Consider `Cc1c(CC(=O)OCCO)cc(-c2ccc(Cl)cc2)n1-c1ccccc1`, for which the growth was 89.1%. Take `CCN(CC)c1ccc(/C=N/NC(=O)c2ccccc2Nc2ccnc(C(F)(F)F)c2)c(O)c1`: the growth is 24.7%.

For `O=c1[nH]cnc2nc[nH]c12`, the growth is 100%. As for `O=C(NNc1nc2cc(F)ccc2n2c(CN3CCOCC3)ccc12)c1ccccc1`, the growth is -27.9% (active). For `CCN1C(=O)N(CC)C2C1NC(=O)N2/N=C/C=C/c1ccccc1` (stereo not given), the growth was 19.5%. To `COc1ccc2c(NCCCCCCCCNc3c4ccccc4nc4cc(OC)ccc34)c3ccccc3nc2c1` belongs -100% (active); to `Cc1cnc(C(=O)Nc2nc3ccc(S(=O)(=O)Nc4ccc(C(C)(C)C)cc4)cc3[nH]2)cn1`, -11.4% (active). As for `CCOC(=O)c1cnc2ccc(Cl)cc2c1NCCCN(C)C`, the growth is -31.3% (active).

For `Nc1ccc2c(c1)c(N)nn2C(=O)Nc1ccc(Cc2ccccc2)cc1`, the growth was 98.4%. For `COc1ccc(-c2cc(-c3ccc(Nc4nc(Nc5ccccc5)nc(Nc5ccc(Cl)cc5)n4)cc3)nc(N)n2)cc1`, the growth is 87.4%. Consider `Cc1cc(N2CCOCC2)nc(N(CCCNc2ccnc3cc(Cl)ccc23)Cc2ccc3c(c2)OCO3)n1`, for which the growth is -63.6% (active). To `CCCCCCCCCCCCCC(=O)C(C)N` (stereo not given) belongs 33.3%; to `COc1cccc(/C=C2/C(=O)N(Cc3ccco3)SC2=S)c1OC`, 76%; to `C[C@]12CC[C@H]3[C@@H](CC[C@H]4C[C@@H](O)CC[C@@]43C)[C@@H]1CC(=O)C2`, 113%.

In the case of `Nn1c(=O)n(-c2cccc(C(F)(F)F)c2)c(=O)c2cc(-c3ccc(F)cc3F)ccc21`, the growth was -5.36% (active). Under `CCCCCCCC(=O)OCC/C=C/C1OC1C1OC(=O)/C=C\C=C\C(=O)N(C(C)=O)C(=O)/C=C(/C)CCC2OC2C1OC(=O)NC(C)=O` (stereo not given) stands -3.75% (active); under `Cn1ccnc1C(=O)/C=C/c1ccc(C(=O)Nc2c(F)c(F)c(F)c(F)c2F)cc1`, -16.7% (active); under `O=C1C=Cc2ccccc2/C1=C/c1nc(-c2ccccc2)oc1O`, 88.6%. Take `O=C(NCCN1CCCCC1)n1cc(-c2ccncc2)c(-c2ccc(Cl)c(O)c2)n1`: the growth is 83.8%.

Take `NC(N)=Nc1ccc(Nc2cccc(Nc3ccc(Cl)c(C(F)(F)F)c3)c2)cn1`: the growth is -7.19% (active). Take `Cc1nc(NC(=O)COc2ccc(/C=C3\Cc4ccc(Cl)cc4C3=O)cc2)sc1C`: the growth was 112%. Regarding `CCN(CC)c1ccc(/C=C\C(=O)c2ccc(NC(C)=O)cc2)cc1`, the growth was 10.7%.

Take `CSc1nc2sc3cc(Cl)ccc3n2c(=N)c1C#N`: the growth is -45% (active). Under `CN1CCN(Cc2ccc(NC(=O)c3cncc(C#Cc4cnc(N)c5ccccc45)c3)cc2C(F)(F)F)CC1` stands -80.8% (active); under `N#Cc1c(-c2ccccc2)cc(-c2ccccc2)n(CCCC(=O)Nc2ccccc2N)c1=O`, 14.9%; under `COC(=O)[C@]12CC[C@@H](C)[C@H](C)[C@@H]1C1=CC[C@@H]3[C@@]4(C)C[C@@H](OC(=O)c5ccco5)[C@H](O)[C@@](C)(CO)[C@@H]4[C@H](O)C[C@@]3(C)[C@]1(C)CC2`, -89.1% (active). To `COc1cc(CN(CCC(O)N2CCCC2=O)Cc2ccc3c(c2)OCO3)cc(OC)c1OC` (stereo not given) belongs 119%; to `C[C@H](c1nc2ccc(C#N)cc2[nH]1)[C@H]1CC[C@H]2[C@@H]3CCC4=CC(=O)CC[C@]4(C)[C@H]3CC[C@]12C`, 15.6%; to `CCCCN(CCCC)CC(C)(C)C(O)c1ccc(OC)c2ccccc12` (stereo not given), 41.8%.

With `COc1cc(-c2nc3cc(Cl)c(Cl)cc3[nH]2)ccc1OCC(=O)N=Nc1c(O)[nH]c2ccccc12`, the growth was -86.3% (active). Under `COc1ccc(Cc2cc(-c3ccccc3C)n[nH]c2=O)cc1` stands 91.1%; under `C=C1C(=O)O[C@H]2[C@H]1CC/C(COC(=O)N[C@H]1C[C@H](O[C@H]3C[C@](O)(C(=O)CO)Cc4c(O)c5c(c(O)c43)C(=O)c3c(OC)cccc3C5=O)O[C@@H](C)[C@H]1O)=C\CC[C@@]1(C)O[C@@H]21`, -55.9% (active).

With `Cl.Fc1c[c-]c(-c2ccccn2)c(F)c1.[Pt].c1ccc([PH+](C[PH+](c2ccccc2)c2ccccc2)c2ccccc2)cc1`, the growth was -75.7% (active).
